These results are taken from PubChem BioAssay (NCATS).

“And” between values parts separate entries of the source, which are not always exact repeats. Identical values can stand only once. Results filed as inconclusive are left out. The source made the active and inactive calls. Unless noted, calls follow the shape of the full dose curve.

Assay [1] addresses Glucocorticoid receptor (Homo sapiens) (UniProt P04150). Kind of assay: qHTS assay for small molecule antagonists of glucocorticoid receptor signaling (AID 588533; active = well fitted inhibition curve with a large enough effect in the signal ratio, with a control signal flat, not every such curve was filed as active; the % refers to the signal ratio; also: potency is read from the fitted curve at half-maximal effect). Conditions: HeLa MMTV-bla, GRE beta-lactamase ratio, antagonist mode, 18 h; series mostly up to 76.8 µM. The method, boiled down: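 Antagonist-mode qHTS: compound titrations added to GRE-bla HeLa cells, then dexamethasone 2 nM final; 18 h, 37 C. CCF4 FRET fluorescence normalized to dexamethasone and DMSO; IC50 from Hill fit.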

Assay [2] has as its target Vitamin D3 receptor (Homo sapiens) (UniProt P11473). Nature of the assay: qHTS assay for small molecule agonists of vitamin D receptor signaling (AID 588543).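 Also: 0% = DMSO basal and 100% = reference agonist control.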 Particulars: HEK293T VDR-UAS-bla, beta-lactamase ratio, 16 h; series mostly up to 76.8 µM. Put shortly: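 Reporter cells (HEK293T, VDR-UAS-bla) were seeded in medium with 2% charcoal-stripped serum and incubated 5 h, then compounds in concentration series were added for 16 h at 37 °C. Stimulation was scaled between DMSO basal and 50 nM 1α,25-dihydroxyvitamin D3.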
On the technique in general: In qHTS, concentration-response curves come from the screen itself.

The nature of assay [3]: qHTS assay for small molecule agonists of retinoid X receptor alpha signaling (AID 588544). Conditions: HEK293T RXRa-UAS-bla, beta-lactamase reporter, 18 h; 530 nm emission.
The target in assay [4] is Retinoic acid receptor RXR-alpha (Homo sapiens) (UniProt P19793). Described as above. Conditions: HEK293T RXRa-UAS-bla, beta-lactamase reporter, 18 h; series mostly up to 76.7 µM.
Sequence of Retinoic acid receptor RXR-alpha (Homo sapiens) (P19793 whole entry, looked up): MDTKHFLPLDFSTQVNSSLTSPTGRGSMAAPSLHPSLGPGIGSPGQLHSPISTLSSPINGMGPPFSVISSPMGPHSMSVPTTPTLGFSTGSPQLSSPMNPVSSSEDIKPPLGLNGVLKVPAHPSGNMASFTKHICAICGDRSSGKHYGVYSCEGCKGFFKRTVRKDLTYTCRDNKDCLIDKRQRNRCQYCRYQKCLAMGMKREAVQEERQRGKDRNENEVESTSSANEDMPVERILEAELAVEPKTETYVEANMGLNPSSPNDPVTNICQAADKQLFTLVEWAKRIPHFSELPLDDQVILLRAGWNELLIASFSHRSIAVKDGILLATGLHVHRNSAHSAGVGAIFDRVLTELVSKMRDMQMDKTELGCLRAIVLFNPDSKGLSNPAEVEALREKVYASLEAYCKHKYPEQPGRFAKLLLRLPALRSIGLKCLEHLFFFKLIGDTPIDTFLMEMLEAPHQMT
In assay [5] the target is Thyroid hormone receptor beta (Homo sapiens) (UniProt P10828). Kind of assay: qHTS assay for small molecule agonists of thyroid hormone receptor beta signaling (AID 588545).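 Also: 0% = DMSO only and 100% = 10 nM T3.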 Conditions: TR-UAS-bla GripTite HEK 293, beta-lactamase ratio, agonist mode, 18 h, percent of T3 response, DMSO as zero; series mostly up to 76.7 µM. Put shortly: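 Efficacy and EC50 values derive from Hill fits of qHTS titration data, normalized to 10 nM T3 and DMSO-only wells. HEK 293 reporter cells were stimulated for 18 hrs at 37 C, with beta-lactamase activity measured by CCF4 fluorescence.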
Sequence of Thyroid hormone receptor beta (Homo sapiens) (P10828 whole entry, looked up): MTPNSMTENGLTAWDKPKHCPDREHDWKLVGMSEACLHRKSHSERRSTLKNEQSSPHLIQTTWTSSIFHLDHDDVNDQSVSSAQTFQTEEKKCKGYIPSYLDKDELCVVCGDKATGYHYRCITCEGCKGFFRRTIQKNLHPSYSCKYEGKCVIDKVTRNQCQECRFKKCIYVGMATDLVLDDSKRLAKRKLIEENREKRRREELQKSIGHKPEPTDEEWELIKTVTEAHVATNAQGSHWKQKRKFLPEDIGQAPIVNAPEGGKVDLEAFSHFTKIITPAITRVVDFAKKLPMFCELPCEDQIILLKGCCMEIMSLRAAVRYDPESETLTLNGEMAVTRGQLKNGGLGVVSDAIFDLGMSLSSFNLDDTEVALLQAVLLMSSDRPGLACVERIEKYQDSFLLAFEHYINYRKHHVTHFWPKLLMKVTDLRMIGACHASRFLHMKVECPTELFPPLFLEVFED

The nature of assay [6]: qHTS assay for small molecule antagonists of retinoid X receptor alpha signaling (AID 588546; active = well fitted inhibition curve with a large enough effect in the signal ratio, with a control signal flat, not every such curve was filed as active; the % refers to the signal ratio;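 also: cells stimulated with 9-cis-retinoic acid as agonist; % is scaled to controls: 0 for no effect and ±100 for the full control effect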). Conditions: HEK293T RXRa-UAS-bla, beta-lactamase ratio, antagonist mode; measured here: W530 green channel, cytotoxicity proxy. The method, boiled down:
(§1)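 Beta-lactamase reporter inhibition, read as CCF4 fluorescence ratio (ex 405, em 460/530 nm) after 2 h at RT. HEK293T UAS-bla cells, 2500/well, were stimulated with 9-cis-RA at 500 or 100 nM final alongside test compound for 18 h at 37 C.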

For assay [7], the target named is Retinoic acid receptor RXR-alpha (Homo sapiens) (UniProt P19793). The assay is described as above. Conditions: HEK293T RXRa-UAS-bla, beta-lactamase ratio, antagonist mode. Put shortly:
as §1

The target in assay [8] is Voltage-gated inwardly rectifying potassium channel KCNH2 (Homo sapiens) (UniProt Q12809). Kind of assay: qHTS Assay for Small Molecule Inhibitors of the Human hERG Channel Activity (AID 588834; active = well fitted curve in the direction sought with a large enough effect; an effect the other way counts as inactive or inconclusive;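 also: top concentration of the series differs between compounds; % is scaled to controls: 0 for no effect and ±100 for the full control effect; lower thallium flux fluorescence means stronger hERG block; nearly all actives have a fitted effect of over 50% in size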). Conditions: U2OS BacMam hERG, FluxOR thallium flux fluorescence; series mostly up to 46.1 µM. The method, boiled down: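 hERG-BacMam U2OS, 2000 cells/well; 0.7X FluxOR loading 1 hr RT dark; cpd ~10 min 37 °C; stim buffer; FDSS fluorescence 2 min @ 1 s; AC50 Hill fit.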
Sequence of Voltage-gated inwardly rectifying potassium channel KCNH2 (Homo sapiens) (Q12809 whole entry, looked up): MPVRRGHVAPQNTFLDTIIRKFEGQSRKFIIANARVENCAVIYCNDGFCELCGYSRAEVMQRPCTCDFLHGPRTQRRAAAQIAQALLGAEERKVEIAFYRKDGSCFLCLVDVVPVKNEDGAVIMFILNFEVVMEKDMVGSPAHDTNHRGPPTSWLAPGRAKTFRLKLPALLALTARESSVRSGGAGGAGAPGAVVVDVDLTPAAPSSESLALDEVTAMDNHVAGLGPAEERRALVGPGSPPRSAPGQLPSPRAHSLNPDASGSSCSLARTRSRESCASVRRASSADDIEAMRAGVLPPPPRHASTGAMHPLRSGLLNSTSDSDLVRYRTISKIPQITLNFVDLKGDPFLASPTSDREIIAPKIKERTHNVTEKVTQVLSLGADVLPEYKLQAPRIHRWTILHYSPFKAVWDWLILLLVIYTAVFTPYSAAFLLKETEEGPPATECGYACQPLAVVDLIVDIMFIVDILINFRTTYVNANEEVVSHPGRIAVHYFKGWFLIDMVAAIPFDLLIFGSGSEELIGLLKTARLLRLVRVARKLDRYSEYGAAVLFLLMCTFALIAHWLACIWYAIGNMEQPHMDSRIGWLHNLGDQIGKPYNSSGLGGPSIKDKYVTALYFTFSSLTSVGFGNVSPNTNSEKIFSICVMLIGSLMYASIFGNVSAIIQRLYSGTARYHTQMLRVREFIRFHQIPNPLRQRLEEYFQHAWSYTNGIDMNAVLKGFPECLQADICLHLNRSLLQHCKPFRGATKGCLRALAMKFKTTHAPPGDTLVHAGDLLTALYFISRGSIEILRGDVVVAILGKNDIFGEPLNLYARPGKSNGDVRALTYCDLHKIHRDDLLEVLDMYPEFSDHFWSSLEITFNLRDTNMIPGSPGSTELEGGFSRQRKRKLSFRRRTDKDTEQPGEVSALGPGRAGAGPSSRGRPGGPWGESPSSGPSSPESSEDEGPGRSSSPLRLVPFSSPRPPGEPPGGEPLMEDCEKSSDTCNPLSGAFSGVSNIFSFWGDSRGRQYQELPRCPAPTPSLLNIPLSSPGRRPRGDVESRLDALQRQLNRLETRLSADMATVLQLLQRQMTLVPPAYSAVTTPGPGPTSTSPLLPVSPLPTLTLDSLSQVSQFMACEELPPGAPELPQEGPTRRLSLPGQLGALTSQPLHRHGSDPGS

For assay [9], the target named is Luciferin 4-monooxygenase (Photinus pyralis) (UniProt P08659). Nature of the assay: Biochemical firefly luciferase enzyme assay for NPC (AID 624030; active = well fitted curve in the direction sought with a large enough effect; an effect the other way counts as inactive or inconclusive; also: nearly all actives have a fitted effect of over 70% in size; also: potency is read from the fitted curve at half-maximal effect). Conditions: purified P. pyralis luciferase, luminescence, 5 min; series mostly up to 58.6 µM. Put shortly: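 Purified P. pyralis luciferase at 10 nM in 50 mM Tris Acetate (final), luminescence read within 5 minutes of enzyme addition to compounds. Activity normalised to PTC124 versus DMSO; concentration-response curves classed by r2, magnitude and activity.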
Sequence of Luciferin 4-monooxygenase (Photinus pyralis) (P08659 whole entry, looked up): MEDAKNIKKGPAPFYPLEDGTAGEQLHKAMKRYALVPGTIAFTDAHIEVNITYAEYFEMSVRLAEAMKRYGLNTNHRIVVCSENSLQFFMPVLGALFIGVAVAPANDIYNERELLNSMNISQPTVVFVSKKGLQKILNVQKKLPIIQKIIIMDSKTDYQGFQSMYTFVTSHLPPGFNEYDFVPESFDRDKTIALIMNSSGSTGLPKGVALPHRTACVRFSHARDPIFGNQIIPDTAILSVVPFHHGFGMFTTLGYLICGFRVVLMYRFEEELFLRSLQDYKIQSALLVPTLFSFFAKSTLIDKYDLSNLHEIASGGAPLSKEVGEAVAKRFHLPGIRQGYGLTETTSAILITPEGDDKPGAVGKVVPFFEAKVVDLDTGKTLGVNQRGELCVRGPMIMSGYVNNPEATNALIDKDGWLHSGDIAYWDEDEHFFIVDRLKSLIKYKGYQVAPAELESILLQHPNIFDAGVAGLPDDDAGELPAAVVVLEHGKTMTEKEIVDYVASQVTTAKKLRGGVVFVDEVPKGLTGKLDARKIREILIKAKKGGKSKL

The target of assay [10] is Peroxisome proliferator-activated receptor delta (Homo sapiens) (UniProt Q03181). Kind of assay: qHTS assay for small molecule agonists of peroxisome proliferator-activated receptor delta signaling (AID 588534).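 Also: 0% = DMSO basal wells and 100% = positive control agonist at 10 µM.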 Particulars: HEK293T PPARdelta-UAS-bla, beta-lactamase ratio, 18 h; series mostly up to 76.7 µM. The method, boiled down: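 Cells carrying a PPAR-delta beta-lactamase reporter were treated with compounds for 18 h at 37 °C in agonist mode. CCF4 fluorescence was read after 2 h; EC50 and efficacy from Hill fits.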
Sequence of Peroxisome proliferator-activated receptor delta (Homo sapiens) (Q03181 whole entry, looked up): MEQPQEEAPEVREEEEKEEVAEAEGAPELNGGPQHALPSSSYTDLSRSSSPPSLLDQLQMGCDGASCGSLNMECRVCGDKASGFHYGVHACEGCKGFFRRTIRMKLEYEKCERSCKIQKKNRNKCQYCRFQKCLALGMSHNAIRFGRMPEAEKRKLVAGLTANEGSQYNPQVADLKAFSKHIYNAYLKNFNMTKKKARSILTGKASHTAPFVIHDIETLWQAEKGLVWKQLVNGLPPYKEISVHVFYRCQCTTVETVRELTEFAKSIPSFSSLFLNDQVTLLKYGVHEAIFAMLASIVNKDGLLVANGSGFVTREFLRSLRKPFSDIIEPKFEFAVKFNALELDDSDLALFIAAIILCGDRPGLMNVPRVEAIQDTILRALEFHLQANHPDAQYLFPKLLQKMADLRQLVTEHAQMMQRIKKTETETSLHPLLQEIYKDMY

Assay [11] in a line: qHTS assay for small molecule antagonists of peroxisome proliferator-activated receptor delta signaling (AID 588535; active = well fitted inhibition curve with a large enough effect in the signal ratio, with a control signal flat, not every such curve was filed as active; the % refers to the signal ratio;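 as to max response: cells co-treated with a PPAR-delta agonist as stimulator during compound exposure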). Particulars: HEK293T PPARd-UAS-bla, beta-lactamase FRET ratio, 18 h; 460 nm channel. Put shortly: (§2)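 Antagonist-mode beta-lactamase reporter (GeneBLAzer PPAR-delta-UAS-bla) in HEK293T cells, 2% charcoal/dextran FBS, 4000 cells/well. Compound titrations, 18 h at 37 C; CCF4 ratio read, IC50 and efficacy from Hill fits.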

Assay [12] addresses Peroxisome proliferator-activated receptor delta (Homo sapiens) (UniProt Q03181). The assay is described as above. Particulars: HEK293T PPARd-UAS-bla, beta-lactamase FRET ratio, 18 h; series mostly up to 76.7 µM. The method, boiled down:
as §2

The target of assay [13] is Peroxisome proliferator-activated receptor gamma (Homo sapiens) (UniProt P37231). Nature of the assay: qHTS assay for small molecule agonists of peroxisome proliferator-activated receptor gamma signaling (AID 588536; active = well fitted curve in the direction sought with a large enough effect in the signal ratio, with a control signal flat, not every such curve was filed as active; the % refers to the signal ratio;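 also: 0% = DMSO basal wells and 100% = rosiglitazone at 2 µM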). Conditions: HEK293 PPARg-UAS-bla, beta-lactamase ratio, 16 h, percent of rosiglitazone response, DMSO as zero; series mostly up to 76.7 µM. The method, boiled down: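 Ratiometric blue/green fluorescence (405 nm excitation; 460 and 530 nm emission) from CCF4-loaded HEK293 reporter cells serves as signal. Exposure to test compounds lasts 16 h at 37 C in medium containing 1% charcoal/dextran-treated serum.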
Sequence of Peroxisome proliferator-activated receptor gamma (Homo sapiens) (P37231 whole entry, looked up): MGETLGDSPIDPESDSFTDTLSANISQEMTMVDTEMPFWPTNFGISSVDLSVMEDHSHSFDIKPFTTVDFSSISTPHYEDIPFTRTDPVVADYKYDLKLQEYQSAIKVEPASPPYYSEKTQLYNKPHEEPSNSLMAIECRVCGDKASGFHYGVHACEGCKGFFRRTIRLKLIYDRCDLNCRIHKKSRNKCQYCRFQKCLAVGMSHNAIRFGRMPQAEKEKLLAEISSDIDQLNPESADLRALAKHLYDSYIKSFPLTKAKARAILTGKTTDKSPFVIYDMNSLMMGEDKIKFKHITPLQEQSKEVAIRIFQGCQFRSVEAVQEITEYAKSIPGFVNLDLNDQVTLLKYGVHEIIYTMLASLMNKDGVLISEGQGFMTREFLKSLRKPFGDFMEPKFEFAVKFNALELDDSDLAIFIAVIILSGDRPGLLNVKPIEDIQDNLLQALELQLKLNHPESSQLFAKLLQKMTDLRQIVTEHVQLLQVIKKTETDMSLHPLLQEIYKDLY

For assay [14] the target is unchanged. Kind of assay: qHTS assay for small molecule antagonists of peroxisome proliferator-activated receptor gamma signaling (AID 588537; active = well fitted inhibition curve with a large enough effect in the signal ratio, with a control signal flat, not every such curve was filed as active; the % refers to the signal ratio;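 also: reporter cells co-stimulated with 50 nM rosiglitazone agonist during compound treatment; % of control where 0% means no effect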). Particulars: HEK293 PPARg-UAS-bla, beta-lactamase ratio, antagonist mode; series mostly up to 76.8 µM. Put shortly: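 PPARγ-UAS-bla HEK293 cells (3000/well) in 1% charcoal/dextran-stripped FBS are treated with compound, then stimulated with 50 nM rosiglitazone for 16 h at 37 °C. Read-out is CCF4 β-lactamase fluorescence after 2 h at RT. IC50 comes from Hill fits normalised to rosiglitazone and DMSO.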

Assay [15] deals with Vitamin D3 receptor (Homo sapiens) (UniProt P11473). Nature of the assay: qHTS assay for small molecule antagonists of vitamin D receptor signaling (AID 588541).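 Also: receptor activated by calcitriol during compound treatment; % is scaled to controls: 0 for no effect and ±100 for the full control effect.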 Particulars: HEK293T VDR-UAS-bla, beta-lactamase ratio, antagonist mode; series mostly up to 76.7 µM. The method, boiled down:
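VDR-UAS-bla HEK293T cells in 2% charcoal-stripped FBS were stimulated with 1-alpha,25-dihydroxyvitamin D3 (3 nM final) plus compound for 16 h at 37 C. The beta-lactamase CCF4 readout was normalized to 50 nM agonist and DMSO, and Hill fits gave IC50.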

Assay [16] addresses Thyroid hormone receptor beta (Homo sapiens) (UniProt P10828). Kind of assay: qHTS assay for small molecule antagonists of thyroid hormone receptor beta signaling (AID 588547; active = well fitted inhibition curve with a large enough effect in the signal ratio, with a control signal flat, not every such curve was filed as active; the % refers to the signal ratio;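 also: cells stimulated with 0.4 nM T3 agonist during compound exposure; % is scaled to controls: 0 for no effect and ±100 for the full control effect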). Particulars: TR-UAS-bla HEK293, beta-lactamase ratio, antagonist mode, 18 h. The method, boiled down:
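TR-UAS-bla GripTite HEK293 cells in 2% charcoal/dextran FBS medium; compounds 0.59 nM to 92 uM with T3 at 0.4nM final, 18 h at 37 C. Beta-lactamase read by CCF4 fluorescence (460/530 nm); Hill fits gave IC50 and efficacy.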

Assay [17] can be described thus: S16 Schwann cell viability assay (CellTiter-Glo assay) (AID 624031; active = well fitted curve in the direction sought with a large enough effect; an effect the other way counts as inactive or inconclusive;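 also: native untransfected S16 rat Schwann cells; plate controls were DMSO-treated cells for no effect and cell-free wells for full effect; nearly all actives have a fitted effect of over 70% in size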). Particulars: S16 rat Schwann cells viability, 24 h; series mostly up to 57.5 µM. The method, boiled down: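 Counter-screen for cytotoxicity: parental S16 rat Schwann cells lacking the PMP22 reporters, treated 24 h with compound, viability from cellular ATP by CellTiter-Glo luminescence, normalized to DMSO (0%) and no-cell wells.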
(Cellular ATP, detected with luciferase, serves as a proxy for viable cell number.)

A short description of assay [18]: S16 Schwann cell PMP22 intronic element beta-lactamase assay (AID 624044).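 Also: 0% = DMSO and -100% = potassium clavulanate positive control; nearly all actives have a fitted effect of over 15% in size.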 Conditions: S16 rat Schwann cells, PMP22 element beta-lactamase FRET, 24 h; series mostly up to 38.3 µM. Put shortly:
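Rat S16 Schwann cells with beta-Lac driven by a PMP22 intronic element, compound-treated 24 h at 37 °C. LiveBLAzer FRET B/G read: 460 nm normalized to potassium clavulanate vs DMSO; 535 nm FRET as viability; concentration-effect curves classified.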

Assay [19] in a line: S16 Schwann cell PMP22 intronic element firefly luciferase assay (AID 624032; active = well fitted curve in the direction sought with a large enough effect; an effect the other way counts as inactive or inconclusive;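 also: plate controls were DMSO for no effect and PTC124 positive control mean for full effect; nearly all actives have a fitted effect of over 30% in size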). Conditions: S16 rat Schwann cells, PMP22 element FLuc, 24 h; series mostly up to 57.5 µM. Put shortly: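 Rat S16 Schwann cells stably carrying firefly luciferase driven by a PMP22 intronic element, in 10% FBS, treated 24 h at 37 C. ONE-Glo luminescence normalized to PTC124 control and DMSO (0%); curves classed by r2, magnitude and activity.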

Assay [20] addresses Glutaminase kidney isoform, mitochondrial (Homo sapiens) (UniProt O94925). Kind of assay: qHTS for Inhibitors of Glutaminase (GLS): LOPAC Validation (AID 624146; active = well fitted curve in the direction sought with a large enough effect; an effect the other way counts as inactive or inconclusive; also: nearly all actives have a fitted effect of over 60% in size; also: potency is read from the fitted curve at half-maximal effect). Particulars: glutaminase enzyme activity inhibition; series mostly up to 46.1 µM. Put shortly:
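Enzyme dispensed in phosphate buffer (45 mM, pH 8.2, 0.02% Tween-20), compounds pinned in, then 1 mM L-glutamine solution and the glutamate oxidase–HRP–Amplex Red mix added; fluorescence read immediately and again after 30 min at room temperature.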

Sequence of Glucocorticoid receptor (Homo sapiens) (P04150 whole entry, looked up): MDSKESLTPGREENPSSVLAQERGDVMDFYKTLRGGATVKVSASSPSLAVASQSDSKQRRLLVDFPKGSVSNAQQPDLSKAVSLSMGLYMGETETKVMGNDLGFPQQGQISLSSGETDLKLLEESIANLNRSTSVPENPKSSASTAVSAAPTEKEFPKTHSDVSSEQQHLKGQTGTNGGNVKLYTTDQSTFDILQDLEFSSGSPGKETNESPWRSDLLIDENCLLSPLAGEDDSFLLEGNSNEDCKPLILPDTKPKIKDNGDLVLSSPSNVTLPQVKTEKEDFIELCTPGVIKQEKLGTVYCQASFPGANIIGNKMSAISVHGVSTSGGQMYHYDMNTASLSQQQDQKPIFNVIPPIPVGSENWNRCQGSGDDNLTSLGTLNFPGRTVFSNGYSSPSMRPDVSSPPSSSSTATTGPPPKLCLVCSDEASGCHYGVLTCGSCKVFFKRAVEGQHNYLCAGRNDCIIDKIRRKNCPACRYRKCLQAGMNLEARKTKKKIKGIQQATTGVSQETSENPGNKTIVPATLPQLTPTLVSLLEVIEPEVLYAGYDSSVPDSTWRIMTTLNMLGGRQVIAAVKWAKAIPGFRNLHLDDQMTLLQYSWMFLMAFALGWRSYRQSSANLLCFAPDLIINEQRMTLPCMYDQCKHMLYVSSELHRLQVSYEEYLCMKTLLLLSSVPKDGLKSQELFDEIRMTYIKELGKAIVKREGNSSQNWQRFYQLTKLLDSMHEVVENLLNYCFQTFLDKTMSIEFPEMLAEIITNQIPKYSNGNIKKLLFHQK
Sequence of Vitamin D3 receptor (Homo sapiens) (P11473 whole entry, looked up): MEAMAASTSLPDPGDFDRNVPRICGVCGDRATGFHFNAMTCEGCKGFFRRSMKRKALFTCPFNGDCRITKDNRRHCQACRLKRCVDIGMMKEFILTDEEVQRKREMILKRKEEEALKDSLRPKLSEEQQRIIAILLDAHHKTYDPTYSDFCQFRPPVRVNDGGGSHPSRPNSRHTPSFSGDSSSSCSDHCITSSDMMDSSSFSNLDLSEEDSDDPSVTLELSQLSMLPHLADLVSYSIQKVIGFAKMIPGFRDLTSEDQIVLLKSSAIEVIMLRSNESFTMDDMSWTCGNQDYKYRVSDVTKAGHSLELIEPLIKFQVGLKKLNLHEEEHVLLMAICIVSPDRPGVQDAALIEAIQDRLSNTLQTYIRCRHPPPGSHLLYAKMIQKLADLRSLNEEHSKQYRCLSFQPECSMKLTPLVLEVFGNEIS

Turning to `C[C@]12CCC(=O)C=C1CC[C@@H]1[C@@H]2CC[C@@]2(C)[C@H]1CC[C@]2(C)O`, the Potency in assay [1] is 15.8 µM (active). The outcome in assay [2] and in assay [5] was inactive. For the same compound, the max response in [3] was -11.4%; in [6], -11.8%; in assay [7] it was 36.9% (inactive). Moreover, the Potency result in assay [4], in assay [8] and in [9] was “inactive” each time.
Take `NC(=O)c1ccccc1O`: in assay [10], the result was inactive.
Same read-out and setting: next, `CCCCCCCC(=O)OCC(COC(=O)CCCCCCC)OC(=O)CCCCCCC`: “inactive”; `CCc1cc(C(N)=S)ccn1`: “inactive”.
In the case of `CC(=O)Nc1ccccc1`, the result in assay [10] was inactive.
As to `CCCCOC(=O)c1ccc(O)cc1`, in assay [10], the result was inactive.
Consider `COP(=S)(OC)Oc1ccc(SC)c(C)c1`, for which the Potency result in assay [1], in assay [15] and in assay [4] was “inactive” throughout. For the same compound, the outcome in [10], in assay [12], in assay [13], in assay [14], in assay [2] and in [5] was inactive. The outcome in assay [17] and in [18] was inactive. The max response in [11] is 3.56%; in assay [3], -8.01% and -11.8%; in assay [6], -22.3% and -7.85%; in [7], -5.05% (inactive) and -30% (inactive). Also, in assay [16], the activity change % (negative = inhibition) was -0.0791% (inactive).
On to `Nc1ccccc1`, for which the Potency result in assay [1], in assay [4], in assay [8] and in assay [9] was “inactive” each time. The result in assay [10], in assay [12], in assay [13], in [14], in assay [2] and in assay [5] was inactive. In addition, the max response in assay [11] was 1.43%; in assay [3] it was 9.36%; in assay [6], -11.1%; in assay [7], 4.87% (inactive). Besides, in assay [16], the activity change % (negative = inhibition) was -1.42% (inactive).
On to `Cc1cc(=O)[nH]c(=S)[nH]1`, for which the outcome in [10] was inactive.
Turning to `CCCCCCCCCCCCCCCCO`, the outcome in assay [10] was inactive.
In the case of `COc1cc(OC)c(OC)cc1C=O`, the Potency result in assay [1], in [15], in [8] and in [9] was “inactive” each time. For the same compound, the result in [13] and in assay [2] was inactive. Further, the values for the max response in [6] and in [7] were -5.72% and -9.79% (inactive), respectively.
Turning to `CC(C)NC(C)C`, the Potency entry in [1], in assay [15], in assay [4], in assay [8], in assay [9] and in assay [19] was “inactive” throughout. Also, the outcome in [10], in [13], in [2] and in assay [5] was inactive. In addition, the figures for the max response in assay [3], in [6] and in [7] were -5.82%, -16.3% and 9.42% (inactive), respectively.
Take `O=c1[nH]c(=O)n([C@H]2C[C@H](O)[C@@H](CO)O2)cc1Br`: the outcome in assay [10] was inactive.
Still for that read-out and setting: next, `O=C(O)c1cc(O)c(O)c(O)c1`: “inactive”; `c1ccc2sc(SSc3nc4ccccc4s3)nc2c1`: “inactive”.
For `CC(C)c1cccc(C(C)C)c1O`, in assay [20], the Potency was 4.47 µM (active).
As to `O=C(O)CCCc1ccc(N(CCCl)CCCl)cc1`, the Potency result in [20] is “inactive”.
With `CC(C)C[C@H](CN)CC(=O)O`, the Potency entry in [8] is “inactive”.
The same measure, in the same setting: next, `CC(C)c1c(CN(C)C(C)Cc2ccccc2)n(C)n(-c2ccccc2)c1=O` (centres undefined): “inactive”.
Turning to `CC(C)(C)NCC(O)c1ccccc1Cl` (centres undefined), the Potency result in [8], in assay [9], in assay [19] and in assay [20] was “inactive” in each case. Besides, in [17], the compound was called inactive.
Take `O=C(N/N=C/c1ccc([N+](=O)[O-])o1)c1cc([N+](=O)[O-])cc([N+](=O)[O-])c1O`: the Potency result in assay [8] and in assay [19] was “inactive” each time. Besides, the Potency in assay [9] was 36.1 µM (active). For the same compound, the compound was called inactive in assay [17] and in assay [18].
`Clc1ccc2c(c1)C(c1ccccc1)=NCc1nncn1-2`: the Potency entry in assay [8], in assay [9] and in [19] was “inactive” each time. Also, the outcome in [18] was inactive.
